The target in test [1] is T1, Muscle, skeletal receptor tyrosine-protein kinase (Homo sapiens) (UniProt O15146).
T1 sequence (whole entry): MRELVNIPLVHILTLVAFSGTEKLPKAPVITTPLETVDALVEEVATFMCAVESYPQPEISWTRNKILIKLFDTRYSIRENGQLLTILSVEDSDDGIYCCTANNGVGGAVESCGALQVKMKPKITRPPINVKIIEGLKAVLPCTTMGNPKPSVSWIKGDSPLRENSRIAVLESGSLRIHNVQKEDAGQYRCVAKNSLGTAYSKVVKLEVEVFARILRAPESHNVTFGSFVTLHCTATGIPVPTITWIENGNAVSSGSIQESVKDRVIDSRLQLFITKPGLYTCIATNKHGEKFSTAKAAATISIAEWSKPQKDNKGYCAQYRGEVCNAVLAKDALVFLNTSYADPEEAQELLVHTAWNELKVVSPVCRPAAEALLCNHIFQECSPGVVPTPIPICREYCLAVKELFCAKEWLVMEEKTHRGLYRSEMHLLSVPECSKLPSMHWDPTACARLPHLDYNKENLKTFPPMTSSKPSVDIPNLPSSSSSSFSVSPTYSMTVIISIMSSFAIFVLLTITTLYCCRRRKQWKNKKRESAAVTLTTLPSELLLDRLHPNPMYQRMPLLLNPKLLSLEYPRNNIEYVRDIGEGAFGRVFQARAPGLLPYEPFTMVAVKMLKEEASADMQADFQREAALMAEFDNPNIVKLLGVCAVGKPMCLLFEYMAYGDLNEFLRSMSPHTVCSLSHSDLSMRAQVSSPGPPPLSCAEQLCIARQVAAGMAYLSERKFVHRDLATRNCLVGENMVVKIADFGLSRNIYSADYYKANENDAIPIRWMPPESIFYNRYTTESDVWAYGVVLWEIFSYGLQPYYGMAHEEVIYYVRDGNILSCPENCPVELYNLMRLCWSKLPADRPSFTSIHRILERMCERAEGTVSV
The conditions noted are these: at 1 µM.

For test [2], the target named is T1, Muscle, skeletal receptor tyrosine-protein kinase (Homo sapiens). The following applies: at 10 µM.
Test [3] has as its target T2, Serine/threonine-protein kinase Nek11 (Homo sapiens) (UniProt Q8NG66).
T2 sequence (whole entry): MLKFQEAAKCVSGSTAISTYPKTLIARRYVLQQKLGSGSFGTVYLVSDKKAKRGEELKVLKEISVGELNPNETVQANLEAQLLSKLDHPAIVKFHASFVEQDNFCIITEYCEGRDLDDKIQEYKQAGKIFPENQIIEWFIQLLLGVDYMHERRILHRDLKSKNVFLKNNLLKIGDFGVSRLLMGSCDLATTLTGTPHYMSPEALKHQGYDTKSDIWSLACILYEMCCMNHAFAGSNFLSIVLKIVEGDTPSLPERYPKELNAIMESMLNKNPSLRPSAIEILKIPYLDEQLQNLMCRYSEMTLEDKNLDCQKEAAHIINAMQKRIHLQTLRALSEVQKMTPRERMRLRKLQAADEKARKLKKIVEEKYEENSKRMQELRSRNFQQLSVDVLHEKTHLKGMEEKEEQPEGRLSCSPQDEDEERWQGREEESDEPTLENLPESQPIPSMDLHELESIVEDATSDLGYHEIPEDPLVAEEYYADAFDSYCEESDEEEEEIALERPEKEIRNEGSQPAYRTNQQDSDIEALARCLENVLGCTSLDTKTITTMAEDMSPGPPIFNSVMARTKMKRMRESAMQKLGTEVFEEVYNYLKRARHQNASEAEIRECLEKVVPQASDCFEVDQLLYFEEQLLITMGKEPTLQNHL
The conditions noted are these: at 1 µM.

The target in test [4] is T2, Serine/threonine-protein kinase Nek11 (Homo sapiens). The following applies: at 10 µM.
In test [5] the target is T3, Serine/threonine-protein kinase Nek2 (Homo sapiens) (UniProt P51955).
T3 sequence (whole entry): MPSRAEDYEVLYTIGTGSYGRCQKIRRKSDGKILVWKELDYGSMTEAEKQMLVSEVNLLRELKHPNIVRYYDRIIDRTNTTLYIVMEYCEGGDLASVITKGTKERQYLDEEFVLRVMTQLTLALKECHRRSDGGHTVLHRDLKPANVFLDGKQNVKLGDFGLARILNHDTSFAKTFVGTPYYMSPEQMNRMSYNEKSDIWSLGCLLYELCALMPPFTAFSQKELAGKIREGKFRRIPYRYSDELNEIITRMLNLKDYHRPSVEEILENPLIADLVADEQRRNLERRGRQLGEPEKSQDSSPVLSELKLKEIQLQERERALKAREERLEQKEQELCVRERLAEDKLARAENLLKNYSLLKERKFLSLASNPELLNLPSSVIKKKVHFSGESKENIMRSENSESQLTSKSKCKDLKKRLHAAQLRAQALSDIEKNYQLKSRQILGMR
The following applies: at 1 µM.

Test [6] deals with T3, Serine/threonine-protein kinase Nek2 (Homo sapiens). The following applies: at 10 µM.
In test [7] the target is T4, Serine/threonine-protein kinase Nek3 (Homo sapiens) (UniProt P51956).
T4 sequence (whole entry): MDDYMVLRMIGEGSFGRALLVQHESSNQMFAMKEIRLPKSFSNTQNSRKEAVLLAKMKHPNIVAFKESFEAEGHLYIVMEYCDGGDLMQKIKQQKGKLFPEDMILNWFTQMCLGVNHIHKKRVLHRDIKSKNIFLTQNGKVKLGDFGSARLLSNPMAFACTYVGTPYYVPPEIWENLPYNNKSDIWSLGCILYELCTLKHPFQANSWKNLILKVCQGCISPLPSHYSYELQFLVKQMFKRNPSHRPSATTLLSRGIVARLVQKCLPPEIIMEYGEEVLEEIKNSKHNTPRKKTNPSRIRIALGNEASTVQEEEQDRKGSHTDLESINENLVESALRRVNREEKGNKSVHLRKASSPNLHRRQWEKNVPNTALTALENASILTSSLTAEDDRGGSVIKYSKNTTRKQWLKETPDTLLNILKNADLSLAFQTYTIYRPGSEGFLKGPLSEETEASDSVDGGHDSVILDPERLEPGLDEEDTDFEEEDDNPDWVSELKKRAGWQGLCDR
The following applies: at 1 µM.

Test [8] has as its target T4, Serine/threonine-protein kinase Nek3 (Homo sapiens). The conditions noted are these: at 10 µM.
Test [9] has as its target Serine/threonine-protein kinase tousled-like 2 (Homo sapiens) (UniProt Q86UE8). The following applies: at 1 µM.
Test [10] has the same target. The conditions noted are these: at 10 µM.
In test [11] the target is T5, Testis-specific serine/threonine-protein kinase 1 (Homo sapiens) (UniProt Q9BXA7).
T5 sequence (whole entry): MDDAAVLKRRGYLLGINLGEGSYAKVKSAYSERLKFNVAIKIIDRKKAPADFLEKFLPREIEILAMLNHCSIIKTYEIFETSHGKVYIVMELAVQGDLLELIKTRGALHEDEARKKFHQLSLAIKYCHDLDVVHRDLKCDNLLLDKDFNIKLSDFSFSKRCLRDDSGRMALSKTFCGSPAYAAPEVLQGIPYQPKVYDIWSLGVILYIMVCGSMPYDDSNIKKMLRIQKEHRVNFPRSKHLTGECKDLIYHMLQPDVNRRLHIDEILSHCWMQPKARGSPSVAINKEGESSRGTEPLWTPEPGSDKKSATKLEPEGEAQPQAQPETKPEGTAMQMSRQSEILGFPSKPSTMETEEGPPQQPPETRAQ
The conditions noted are these: at 1 µM.

In test [12] the target is T5, Testis-specific serine/threonine-protein kinase 1 (Homo sapiens). The conditions noted are these: at 10 µM.
For test [13], the target named is T6, Testis-specific serine/threonine-protein kinase 2 (Homo sapiens) (UniProt Q96PF2).
T6 sequence (whole entry): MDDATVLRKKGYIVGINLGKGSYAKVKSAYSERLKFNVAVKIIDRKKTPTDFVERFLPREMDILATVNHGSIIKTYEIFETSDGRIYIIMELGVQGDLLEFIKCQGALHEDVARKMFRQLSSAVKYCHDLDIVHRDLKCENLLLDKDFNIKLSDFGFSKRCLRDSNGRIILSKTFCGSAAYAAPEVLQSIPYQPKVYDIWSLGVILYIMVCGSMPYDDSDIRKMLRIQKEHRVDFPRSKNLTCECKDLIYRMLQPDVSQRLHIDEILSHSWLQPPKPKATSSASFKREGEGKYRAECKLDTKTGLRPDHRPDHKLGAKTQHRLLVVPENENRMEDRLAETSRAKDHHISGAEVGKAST
The conditions noted are these: at 10 µM.

Test [14] addresses T7, Tyrosine-protein kinase Tec (Homo sapiens) (UniProt P42680).
T7 sequence (whole entry): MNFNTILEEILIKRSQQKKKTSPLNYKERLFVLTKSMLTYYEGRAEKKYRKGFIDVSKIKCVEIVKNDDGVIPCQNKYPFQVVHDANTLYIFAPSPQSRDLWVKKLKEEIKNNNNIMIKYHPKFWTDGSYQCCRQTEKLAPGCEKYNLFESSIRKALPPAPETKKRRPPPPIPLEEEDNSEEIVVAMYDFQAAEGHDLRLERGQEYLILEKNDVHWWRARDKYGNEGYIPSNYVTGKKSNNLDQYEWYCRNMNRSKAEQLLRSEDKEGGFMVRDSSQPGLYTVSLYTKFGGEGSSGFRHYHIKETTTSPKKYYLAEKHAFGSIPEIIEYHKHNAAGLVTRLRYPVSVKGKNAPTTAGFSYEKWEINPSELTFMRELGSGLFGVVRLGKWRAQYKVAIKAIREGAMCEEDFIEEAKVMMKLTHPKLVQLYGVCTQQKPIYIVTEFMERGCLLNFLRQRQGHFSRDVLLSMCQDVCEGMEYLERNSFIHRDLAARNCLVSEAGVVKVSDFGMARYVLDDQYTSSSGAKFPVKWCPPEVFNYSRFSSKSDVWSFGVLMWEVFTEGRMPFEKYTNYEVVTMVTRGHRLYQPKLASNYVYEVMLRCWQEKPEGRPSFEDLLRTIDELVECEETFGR
The following applies: at 1 µM.

Test [15] concerns the target T7, Tyrosine-protein kinase Tec (Homo sapiens). The conditions noted are these: at 10 µM.
Test [16] has as its target Angiopoietin-1 receptor (Homo sapiens) (UniProt Q02763). The conditions noted are these: at 1 µM.
Test [17] has the same target. The following applies: at 10 µM.
Test [18] concerns the target High affinity nerve growth factor receptor (Homo sapiens) (UniProt P04629). The following applies: at 1 µM.
For test [19] the target is unchanged. The following applies: at 10 µM.
In test [20] the target is BDNF/NT-3 growth factors receptor (Homo sapiens) (UniProt Q16620). The conditions noted are these: at 1 µM.
Sequence of BDNF/NT-3 growth factors receptor (Homo sapiens) (Q16620 32-822 limits assumed): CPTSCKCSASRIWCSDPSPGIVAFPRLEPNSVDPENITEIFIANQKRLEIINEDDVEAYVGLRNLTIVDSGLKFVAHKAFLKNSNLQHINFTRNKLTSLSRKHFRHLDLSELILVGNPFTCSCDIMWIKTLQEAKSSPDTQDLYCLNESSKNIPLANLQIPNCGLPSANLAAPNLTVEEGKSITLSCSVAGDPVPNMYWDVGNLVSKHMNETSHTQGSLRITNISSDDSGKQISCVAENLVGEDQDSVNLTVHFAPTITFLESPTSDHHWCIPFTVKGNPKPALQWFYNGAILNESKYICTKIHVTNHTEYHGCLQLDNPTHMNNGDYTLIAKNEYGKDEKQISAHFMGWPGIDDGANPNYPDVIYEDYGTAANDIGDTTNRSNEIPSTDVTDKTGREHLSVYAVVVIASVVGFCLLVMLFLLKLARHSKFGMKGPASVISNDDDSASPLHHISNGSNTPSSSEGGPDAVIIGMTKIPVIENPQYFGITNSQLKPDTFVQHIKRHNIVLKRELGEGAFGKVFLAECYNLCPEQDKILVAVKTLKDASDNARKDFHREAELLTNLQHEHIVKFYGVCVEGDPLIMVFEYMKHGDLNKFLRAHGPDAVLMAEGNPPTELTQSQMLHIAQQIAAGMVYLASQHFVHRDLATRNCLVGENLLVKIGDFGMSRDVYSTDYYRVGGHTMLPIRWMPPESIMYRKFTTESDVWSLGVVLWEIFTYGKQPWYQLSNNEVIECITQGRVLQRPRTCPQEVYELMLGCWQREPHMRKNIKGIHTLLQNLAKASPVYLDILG

The text below walks through data of ChEMBL document CHEMBL2218924, “A broad activity screen in support of a chemogenomic map for kinase signalling research and drug discovery” (Biochem J, 2013).

In general, residual activity refers to the signal under treatment as a percentage of the control signal.

Sequence of Angiopoietin-1 receptor (Homo sapiens) (Q02763 whole entry): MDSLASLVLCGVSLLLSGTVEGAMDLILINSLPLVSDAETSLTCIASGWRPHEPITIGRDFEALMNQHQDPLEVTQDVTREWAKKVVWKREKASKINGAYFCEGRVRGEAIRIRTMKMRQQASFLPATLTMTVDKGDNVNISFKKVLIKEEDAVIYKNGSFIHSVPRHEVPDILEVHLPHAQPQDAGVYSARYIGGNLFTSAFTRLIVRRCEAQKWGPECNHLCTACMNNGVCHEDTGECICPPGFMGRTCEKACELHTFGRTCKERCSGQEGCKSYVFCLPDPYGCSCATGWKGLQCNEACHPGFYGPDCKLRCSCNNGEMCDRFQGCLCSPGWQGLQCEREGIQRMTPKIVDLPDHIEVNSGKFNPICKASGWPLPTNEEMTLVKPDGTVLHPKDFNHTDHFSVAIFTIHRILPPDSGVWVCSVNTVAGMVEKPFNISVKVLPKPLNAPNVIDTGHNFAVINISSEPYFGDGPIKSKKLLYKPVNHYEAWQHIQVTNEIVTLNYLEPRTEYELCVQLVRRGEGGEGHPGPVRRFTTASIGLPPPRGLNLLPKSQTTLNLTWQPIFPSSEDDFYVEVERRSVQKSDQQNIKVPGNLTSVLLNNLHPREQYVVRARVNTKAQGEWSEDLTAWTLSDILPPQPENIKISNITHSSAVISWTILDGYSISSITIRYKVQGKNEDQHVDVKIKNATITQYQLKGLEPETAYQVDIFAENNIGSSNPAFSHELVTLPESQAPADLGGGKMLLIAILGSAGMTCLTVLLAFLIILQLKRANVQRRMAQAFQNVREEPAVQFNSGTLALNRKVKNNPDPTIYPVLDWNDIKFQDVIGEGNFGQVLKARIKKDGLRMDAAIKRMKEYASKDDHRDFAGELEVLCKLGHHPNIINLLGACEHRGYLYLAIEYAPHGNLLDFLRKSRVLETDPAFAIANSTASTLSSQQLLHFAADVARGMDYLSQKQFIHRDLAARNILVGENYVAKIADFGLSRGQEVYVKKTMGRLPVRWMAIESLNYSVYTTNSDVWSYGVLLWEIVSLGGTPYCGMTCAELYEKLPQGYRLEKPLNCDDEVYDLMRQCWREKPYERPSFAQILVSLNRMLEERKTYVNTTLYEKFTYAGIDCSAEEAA
Sequence of High affinity nerve growth factor receptor (Homo sapiens) (P04629 33-796 limits assumed): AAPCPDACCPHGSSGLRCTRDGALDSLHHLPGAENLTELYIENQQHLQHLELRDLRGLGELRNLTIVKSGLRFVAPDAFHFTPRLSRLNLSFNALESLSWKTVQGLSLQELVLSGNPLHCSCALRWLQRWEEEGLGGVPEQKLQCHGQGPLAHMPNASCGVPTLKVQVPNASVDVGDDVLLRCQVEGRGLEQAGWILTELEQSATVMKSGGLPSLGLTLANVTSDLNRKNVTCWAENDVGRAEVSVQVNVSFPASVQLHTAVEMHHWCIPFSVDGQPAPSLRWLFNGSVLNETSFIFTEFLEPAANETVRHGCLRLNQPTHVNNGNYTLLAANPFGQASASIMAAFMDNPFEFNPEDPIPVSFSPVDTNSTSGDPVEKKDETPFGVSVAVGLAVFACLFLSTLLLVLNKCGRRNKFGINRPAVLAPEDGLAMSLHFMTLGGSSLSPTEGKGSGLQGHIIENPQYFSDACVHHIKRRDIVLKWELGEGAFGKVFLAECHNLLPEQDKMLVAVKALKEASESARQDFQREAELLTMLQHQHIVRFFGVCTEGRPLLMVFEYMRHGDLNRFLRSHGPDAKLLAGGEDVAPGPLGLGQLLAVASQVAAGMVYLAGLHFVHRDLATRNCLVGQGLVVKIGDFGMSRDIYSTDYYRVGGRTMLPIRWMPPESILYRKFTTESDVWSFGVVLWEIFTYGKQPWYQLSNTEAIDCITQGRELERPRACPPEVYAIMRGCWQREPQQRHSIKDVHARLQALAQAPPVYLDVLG
Sequence of Serine/threonine-protein kinase tousled-like 2 (Homo sapiens) (Q86UE8 whole entry, looked up): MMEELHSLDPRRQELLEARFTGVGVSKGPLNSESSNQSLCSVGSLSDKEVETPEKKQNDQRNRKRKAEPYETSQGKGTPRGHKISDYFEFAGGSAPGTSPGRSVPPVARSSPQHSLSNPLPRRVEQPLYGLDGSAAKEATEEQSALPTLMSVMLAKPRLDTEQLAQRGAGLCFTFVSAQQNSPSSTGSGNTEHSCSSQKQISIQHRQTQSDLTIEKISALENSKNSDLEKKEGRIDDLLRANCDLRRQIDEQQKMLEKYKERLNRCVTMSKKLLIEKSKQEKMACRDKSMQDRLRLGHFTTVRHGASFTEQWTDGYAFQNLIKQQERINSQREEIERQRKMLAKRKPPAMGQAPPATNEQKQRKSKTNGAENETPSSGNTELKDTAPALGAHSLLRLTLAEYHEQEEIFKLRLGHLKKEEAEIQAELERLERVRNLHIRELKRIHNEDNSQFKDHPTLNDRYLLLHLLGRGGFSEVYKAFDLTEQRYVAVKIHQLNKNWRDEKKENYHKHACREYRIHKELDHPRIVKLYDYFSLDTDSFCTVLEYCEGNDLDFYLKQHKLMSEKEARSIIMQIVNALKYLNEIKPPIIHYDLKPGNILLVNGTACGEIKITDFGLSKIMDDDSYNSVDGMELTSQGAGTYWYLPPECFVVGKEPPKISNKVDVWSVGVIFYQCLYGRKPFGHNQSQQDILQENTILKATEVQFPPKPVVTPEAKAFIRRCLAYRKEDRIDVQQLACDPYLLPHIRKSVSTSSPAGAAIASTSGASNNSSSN

As to `O=c1c2ccccc2[nH]c(=S)n1CCN1CCC(=C(c2ccc(F)cc2)c2ccc(F)cc2)CC1`, the residual activity in test [1] is 116%; in [2], 91%; in [3], 106%; in test [4], 98%; in test [5], 86%; in test [6], 106%. Further, the residual activity was 104% in test [7]; 42% in test [8]; 104% in test [9]; 94% in [10]; 101% in test [11]; 86% in [12]. Besides, the residual activity in test [13] was 70%; in test [14], 94%; in test [15], 44%; in test [16] it was 87%; in [17], 59%; in test [18], 82%. The results for the residual activity in test [19] and in test [20] were 87% and 44%, respectively.

In the case of `Ic1cccc(CSc2nnc(-c3ccncc3)o2)c1`, the residual activity in test [1] worked out at 74%; in test [2], 59%; in [3] it was 103%; in test [4] it was 102%; in test [5], 88%; in test [6] it was 89%. Moreover, the residual activity is 84% in [7]; 84% in [8]; 83% in [9]; 83% in [10]; 78% in [11]; 86% in test [12]. Moreover, the residual activity came out at 82% in test [13]; 90% in test [14]; 64% in test [15]; 104% in test [16]; 84% in [17]; 87% in test [18]. For the same compound, the residual activity in [19] came out at 64%; in test [20] it was 32%.

In the case of `COc1cc2ncc(-c3ccccc3)nc2cc1OC`, the residual activity was 87% in test [3]; 94% in test [5]; 100% in [6]; 125% in test [7]; 85% in [8]; 92% in [12]. Moreover, the residual activity in [13] is 84%; in test [14], 96%; in test [15], 63%; in test [17], 80%; in test [18], 39%; in test [19], -1%. Besides, the residual activity in [20] was 54%.
